A number with no mark means an inactive call.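 Rule for the calls: active = binding inhibited by at least 50%, or stimulated by at least 50%, shown as inhibition of -50% or lower; inactive = the rest.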
System: Rolipram
Assay: radioligand displacement at 30 receptors – biochemical, Panlabs HitProfilingScreen, selectivity assay for AVPR1a antagonist project, profiling panel (AID 743088)
Details: 30 targets, at 10 µM, active compounds read high

O=C(C1CCN(c2ccc(Cl)cn2)CC1)N(CC1CC1)c1ccc(Cl)cc1
inhibition of binding: -3%
